# According to PubChem BioAssay (NCATS):
# Inconclusive results are not listed. Entries that show only a call come without a potency. A number with no mark means an inactive call. Calls of active or inactive are those of the source. Calls follow the shape of the dose curve; as a rule, active = well fitted curve in the direction sought with a large enough effect; inconclusive = small, poorly fitted or top-dose-only effect, or another doubt; inactive = no such curve, though single readings can be large; an effect the other way counts as inactive or inconclusive.
# Tests used:
# [1] = Drug repurposing screens with cells derived from glioblastoma tumor samples (AID 1345199); settings: GBM patient neurospheres viability, ATP luminescence, 48 h; also: nearly all actives have a fitted effect of over 40% in size; also: potency is read from the fitted curve at half-maximal effect
# Procedure, shortened: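 Primary testing used CD133+ neurospheres from four GBM patients, seven concentrations, 48 h exposure and ATP-based viability; confirmation added three slower-growing patient lines.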
# C33A = experiment: Primary qHTS to identify gynecologic anti-cancer compounds using libraries of approved drugs and bioactive compounds (AID 1345084); settings: Gynecologic cancer cell panel viability, ATPlite luminescence, 48 h; series mostly up to 57.5 µM; also: nearly all actives have a fitted effect of over 55% in size
# Procedure, shortened: (§1)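 Five-concentration response, 48 h; readout is ATP-driven luciferase luminescence.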
# CASKI = experiment: as above; settings: Gynecologic cancer cell panel viability, ATPlite luminescence, 48 h; series mostly up to 57.5 µM
# Procedure, shortened: as §1
# Es-2 = experiment: as above; settings: Gynecologic cancer cell panel viability, ATPlite luminescence, 48 h; series mostly up to 57.5 µM
# Procedure, shortened: as §1
# HeLa = experiment: as above; settings: Gynecologic cancer cell panel viability, ATPlite luminescence, 48 h; series mostly up to 57.5 µM
# Procedure, shortened: as §1
# Hek293T = experiment: as above; settings: Gynecologic cancer cell panel viability, ATPlite luminescence, 48 h, control line for the selectivity index; series mostly up to 57.5 µM
# Procedure, shortened: as §1
# JEG-3 = experiment: as above; settings: Gynecologic cancer cell panel viability, ATPlite luminescence, 48 h; series mostly up to 57.5 µM
# Procedure, shortened: as §1
# OV90 = experiment: as above; settings: Gynecologic cancer cell panel viability, ATPlite luminescence, 48 h; series mostly up to 57.5 µM
# Procedure, shortened: as §1
# PA-1 = experiment: as above; settings: Gynecologic cancer cell panel viability, ATPlite luminescence, 48 h; series mostly up to 57.5 µM
# Procedure, shortened: as §1
# SKOV3 = experiment: as above; settings: Gynecologic cancer cell panel viability, ATPlite luminescence, 48 h; series mostly up to 57.5 µM
# Procedure, shortened: as §1
# Tov-21-G = experiment: as above; settings: Gynecologic cancer cell panel viability, ATPlite luminescence, 48 h; series mostly up to 57.5 µM
# Procedure, shortened: as §1
# Tov112D = experiment: as above; settings: Gynecologic cancer cell panel viability, ATPlite luminescence, 48 h; series mostly up to 57.5 µM
# Procedure, shortened: as §1
# [2] = at 45.9 µM (top of the series), tumour line B
# [3] = at 45.9 µM (top of the series), tumour line D
# [4] = at 46 µM (top of the series), tumour line A
# [5] = at 46.1 µM (top of the series), tumour line C
compound,measurement,setting,value
CC(=O)O[C@H]1C[C@@H]2CC[C@@H]3[C@H](CC[C@@]4(C)[C@H]3C[C@H]([N+]3(C)CCCCC3)[C@@H]4OC(C)=O)[C@@]2(C)C[C@@H]1[N+]1(C)CCCCC1,"activity, negative = cell killing",[1]; [2],7.88%
same,"activity, negative = cell killing",[1]; [3],-21.6%
same,"activity, negative = cell killing",[1]; [4],-27.9%
same,"activity, negative = cell killing",[1]; [5],-11.1%
CC(=O)OCC(=O)[C@@]12OC(C)(C)O[C@@H]1C[C@H]1[C@@H]3C[C@H](F)C4=CC(=O)C=C[C@]4(C)[C@@]3(F)[C@@H](O)C[C@@]12C,Potency,C33A,inactive
same,Potency,CASKI,inactive
same,Potency,Es-2,inactive
same,Potency,HeLa,inactive
same,Potency,Hek293T,inactive
same,Potency,JEG-3,inactive
same,Potency,OV90,inactive
same,Potency,PA-1,inactive
same,Potency,SKOV3,inactive
same,Potency,Tov-21-G,inactive
same,Potency,Tov112D,inactive
same,"activity, negative = cell killing","[1]; at 20 µM (top of the series), tumour line C",-14.9%
same,"activity, negative = cell killing","[1]; at 21.2 µM (top of the series), tumour line B",-15.5%
same,"activity, negative = cell killing","[1]; at 21.3 µM (top of the series), tumour line A",-1.98%
Oc1c(Cl)cc(Cl)cc1Sc1cc(Cl)cc(Cl)c1O,Potency,C33A,inactive
same,Potency,CASKI,inactive
same,Potency,Es-2,inactive
same,Potency,HeLa,inactive
same,Potency,Hek293T,inactive
same,Potency,JEG-3,inactive
same,Potency,OV90,inactive
same,Potency,PA-1,inactive
same,Potency,SKOV3,inactive
same,Potency,Tov-21-G,inactive
same,Potency,Tov112D,inactive
COC(=O)[C@H]1[C@H]2C[C@H]3c4[nH]c5ccccc5c4CCN3C[C@H]2CC[C@@H]1O,"activity, negative = cell killing",[1]; [2],-4.34%
same,"activity, negative = cell killing",[1]; [3],-13.5%
same,"activity, negative = cell killing",[1]; [5],4.13%
CC(C)C[C@H]1C(=O)N2CCC[C@H]2[C@]2(O)O[C@](NC(=O)[C@@H]3C=C4c5cccc6[nH]c(Br)c(c56)C[C@H]4N(C)C3)(C(C)C)C(=O)N12,"activity, negative = cell killing",[1]; [2],-7.46%
same,"activity, negative = cell killing",[1]; [5],12.4%
same,Potency,[1]; tumour line A,2.24 µM (active)
Nc1cc(Cl)c(NC2=NCCN2)c(Cl)c1,"activity, negative = cell killing",[1]; [2],-8.4%
same,"activity, negative = cell killing",[1]; [3],-1.45%
same,"activity, negative = cell killing",[1]; [4],-27.8%
same,"activity, negative = cell killing",[1]; [5],-9.7%
CNCCC=C1c2ccccc2CCc2ccccc21,"activity, negative = cell killing",[1]; [5],-6.98%
same,Potency,[1]; tumour line A,6.31 µM (active)
same,Potency,[1]; tumour line B,22.4 µM (active)
CC(Cc1ccccc1)(NC(=O)CN)c1ccccc1 (stereo unspecified),Potency,C33A,inactive
same,Potency,CASKI,inactive
same,Potency,Es-2,inactive
same,Potency,HeLa,inactive
same,Potency,Hek293T,inactive
same,Potency,JEG-3,inactive
same,Potency,OV90,inactive
same,Potency,PA-1,inactive
same,Potency,SKOV3,inactive
same,Potency,Tov-21-G,inactive
same,Potency,Tov112D,inactive
same,"activity, negative = cell killing",[1]; [2],-9.21%
same,"activity, negative = cell killing",[1]; [3],3.89%
same,"activity, negative = cell killing",[1]; [5],-26.6%
same,Potency,[1]; tumour line A,20 µM (active)
CCCn1c(=O)[nH]c(=O)c2[nH]cnc21,"activity, negative = cell killing",[1]; [2],-19.3%
same,"activity, negative = cell killing",[1]; [3],9.35%
same,"activity, negative = cell killing",[1]; [4],-17.3%
same,"activity, negative = cell killing",[1]; [5],-18.8%
